# Experimental data as given in PubChem BioAssay AID720650 (Broad Institute, 2013).
# Unmarked numbers belong to inactive results. The source made the active and inactive calls. The rule behind the calls is not given here.
# Assay: C difficile toxins, biochemical counterscreen, UDPG substrate absence, confirmatory dose response (AID 720650)
# Details: series mostly up to 19.5 µM; activity change, negative = inhibition: at the top concentration
Compound,"activity change, negative = inhibition",AC50
COC(=O)C1=C[C@@H](C(=O)OC)[C@@H]2C3=C(C(=O)[C@]2(C)NC(=O)c2ccccc2)[C@H](C)n2c(=O)n(C)c(=O)n2[C@@H]3C1,-11.3%,
CN1C(=O)c2cc(NC(=O)c3cccc(F)c3)ccc2OC[C@@H]2O[C@@H](CC(=O)NCC3CCCCC3)CC[C@@H]21,-1.51%,
COc1cc(/C=N/NC(=O)C2(O)c3ccccc3-c3ccccc32)ccc1O,-11.3%,
CC1CCC/C(=C\c2ccc(O)cc2)C1=O (stereo not given),,7.48 µM (active)
Cc1cscc1-c1nc(NCC2CC2)nc2ccsc12,7.56%,
CCCC(=O)Nc1ccc2c(c1)OC[C@H](C)N(CC1CCCC1)C[C@H](C)[C@@H](OC)CN(C)C2=O,6.08%,
CN1CC(=O)N/C1=N\C(=O)Nc1ccc(O)cc1,-1.9%,
c1ccc(-c2nnc(OCC3CCCO3)c3ccccc23)cc1 (stereo not given),-9.88%,
Nc1ccc(OC(=O)Nc2ccc(O)cc2)cc1,,18.9 µM (active)
C[C@H]1CN([C@@H](C)CO)S(=O)(=O)c2ccc(-c3ccncc3)cc2O[C@@H]1CN(C)Cc1ccc(Oc2ccccc2)cc1,1.01%,
CC(C)NC(=O)N1CC[C@@H]2[C@@H](CO)N(C)c3ccc(-c4ccc(F)cc4)cc3[C@@H]21,,4.11 µM (active)
O=C(/C=C/c1ccc(O)cc1)c1ccccc1,,9.92 µM (active)
COC1=C/C(=C/c2c(N)n3nc(CC(=O)N4CCOCC4)sc3nc2=O)C=CC1=O,0.548%,
Cc1cccc(/C=C/c2onc(C)c2S(=O)(=O)N2CCC(C(=O)NC(C)C)CC2)c1,-6.17%,
Nc1cc(=O)[nH]c(SCC(=O)Nc2ccccc2Sc2ccc(Cl)cc2)n1,-18%,
